Reference: PubChem BioAssay AID1159580 (chemical genetic matrix, 2015)
The campaign covered roughly 5,500 compounds. About 2,000 (36%) were called active. Roughly 18% stayed inconclusive and do not appear here. Cut-off read from the data, not from the text of the source: active = normalized growth mostly below about 0.91 (no sharp cut-off); inconclusive = no clear call, values can overlap the other calls; inactive = mostly above about 0.92. The list shows a part of the results.

Assay: chemical genetic growth profiling, strain panel (AID 1159580);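 note: tested at 20 µM; growth read once vehicle control cultures reached saturation at 30 °C; 1 = growth at the plate median or of vehicle wells; lower values mean less growth of the strain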
Conditions: growth OD

Measured: normalized growth

C[N+]1(C)C[C@H](O)[C@H](C(=O)[O-])C1
inactive: S. cerevisiae deletion strains, locus YJR043C, strain POL32, stronger effect = lower value 0.995 | S. cerevisiae deletion strains, locus YJR075W, strain HOC1, stronger effect = lower value 0.994 | S. cerevisiae deletion strains, locus YKL009W, strain mrt4, stronger effect = lower value 0.991 | S. cerevisiae deletion strains, locus YKL068W, stronger effect = lower value 0.996 | S. cerevisiae deletion strains, locus YKL085W, strain MDH1 (second series), stronger effect = lower value 0.988 | S. cerevisiae deletion strains, locus YKL085W, strain MDH1, stronger effect = lower value 0.988 | S. cerevisiae deletion strains, locus YKL160W, strain elf1, stronger effect = lower value 0.993 | S. cerevisiae deletion strains, locus YKL190W, strain CNB1, stronger effect = lower value 1.01 | S. cerevisiae deletion strains, locus YKR001C, strain vps1, stronger effect = lower value 0.995 | S. cerevisiae deletion strains, locus YKR026C, strain gcn3, stronger effect = lower value 1.01 | S. cerevisiae deletion strains, locus YKR091W, strain srl3, stronger effect = lower value 1.01 | S. cerevisiae deletion strains, locus YLL001W, strain dnm1, stronger effect = lower value 1 | S. cerevisiae deletion strains, locus YLL026W, stronger effect = lower value 1.02 | S. cerevisiae deletion strains, locus YLL041C, strain sdh2, stronger effect = lower value 1.01 | S. cerevisiae deletion strains, locus YLR027C, strain aat2, stronger effect = lower value 1.01 | S. cerevisiae deletion strains, locus YLR039C, strain RIC1, stronger effect = lower value 1.02 | S. cerevisiae deletion strains, locus YLR058C, strain SHM2, stronger effect = lower value 1.01 | S. cerevisiae deletion strains, locus YLR102C, strain apc9, stronger effect = lower value 0.995 | S. cerevisiae deletion strains, locus YLR221C, strain rsa3, stronger effect = lower value 0.997 | S. cerevisiae deletion strains, locus YLR258W, strain gsy2, stronger effect = lower value 1.03 | S. cerevisiae deletion strains, locus YLR262C, strain YPT6 (second series), stronger effect = lower value 1.02 | S. cerevisiae deletion strains, locus YLR262C, strain YPT6, stronger effect = lower value 1.01 | S. cerevisiae deletion strains, locus YLR268W, strain sec22, stronger effect = lower value 0.991 | S. cerevisiae deletion strains, locus YLR320W, strain mms22, stronger effect = lower value 1.03 | S. cerevisiae deletion strains, locus YLR330W, strain CHS5, stronger effect = lower value 1 | S. cerevisiae deletion strains, locus YLR342W, strain FKS1 (second series), stronger effect = lower value 1.02 | S. cerevisiae deletion strains, locus YLR342W, strain FKS1, stronger effect = lower value 1.01 | S. cerevisiae deletion strains, locus YLR357W, strain rsc2, stronger effect = lower value 1.02 | S. cerevisiae deletion strains, locus YLR370C, strain arc18, stronger effect = lower value 1.02 | S. cerevisiae deletion strains, locus YLR371W, strain rom2, stronger effect = lower value 0.996 | S. cerevisiae deletion strains, locus YLR384C, strain iki3, stronger effect = lower value 1.02 | S. cerevisiae deletion strains, locus YLR418C, strain cdc73, stronger effect = lower value 1.01 | S. cerevisiae deletion strains, locus YML016C, strain PPZ1, stronger effect = lower value 1.01 | S. cerevisiae deletion strains, locus YML032C, strain rad52, stronger effect = lower value 0.991 | S. cerevisiae deletion strains, locus YML120C, strain ndi1, stronger effect = lower value 0.991 | S. cerevisiae deletion strains, locus YML124C, strain tub3, stronger effect = lower value 0.997 | S. cerevisiae deletion strains, locus YMR058W, strain fet3, stronger effect = lower value 1.01 | S. cerevisiae deletion strains, locus YMR078C, strain ctf18, stronger effect = lower value 1.01 | S. cerevisiae deletion strains, locus YMR125W, strain sto1, stronger effect = lower value 1.02 | S. cerevisiae deletion strains, locus YMR129W, stronger effect = lower value 1.01 | S. cerevisiae deletion strains, locus YMR205C, strain PFK2, stronger effect = lower value 1.04 | S. cerevisiae deletion strains, locus YMR223W, strain ubp8, stronger effect = lower value 0.989 | S. cerevisiae deletion strains, locus YMR231W, strain pep5, stronger effect = lower value 1.01 | S. cerevisiae deletion strains, locus YMR263W, strain SAP30, stronger effect = lower value 1.02 | S. cerevisiae deletion strains, locus YMR307W, strain GAS1, stronger effect = lower value 1.07 | S. cerevisiae deletion strains, locus YNL067W, strain RPL9B, stronger effect = lower value 1.01 | S. cerevisiae deletion strains, locus YNL071W, strain lat1, stronger effect = lower value 1.02 | S. cerevisiae deletion strains, locus YNL128W, strain TEP1, stronger effect = lower value 1.01 | S. cerevisiae deletion strains, locus YNL153C, strain GIM3, stronger effect = lower value 1.01 | S. cerevisiae deletion strains, locus YNL209W, strain ssb2, stronger effect = lower value 1.01 | S. cerevisiae deletion strains, locus YNL233W, strain BNI4, stronger effect = lower value 1.01 | S. cerevisiae deletion strains, locus YNL248C, strain rpa49, stronger effect = lower value 0.98 | S. cerevisiae deletion strains, locus YNL250W, strain rad50, stronger effect = lower value 0.992 | S. cerevisiae deletion strains, locus YNL271C, strain bni1, stronger effect = lower value 0.995 | S. cerevisiae deletion strains, locus YNL298W, strain CLA4, stronger effect = lower value 1 | S. cerevisiae deletion strains, locus YNL307C, strain MCK1, stronger effect = lower value 1.01 | S. cerevisiae deletion strains, locus YNL322C, strain KRE1 (second series), stronger effect = lower value 1.02 | S. cerevisiae deletion strains, locus YNL322C, strain KRE1, stronger effect = lower value 1.01 | S. cerevisiae deletion strains, locus YNR049C, strain mso1, stronger effect = lower value 1.01 | S. cerevisiae deletion strains, locus YNR052C, strain pop2, stronger effect = lower value 1 | S. cerevisiae deletion strains, locus YOL006C, strain TOP1, stronger effect = lower value 1.06 | S. cerevisiae deletion strains, locus YOL012C, strain htz1 0.813 | S. cerevisiae deletion strains, locus YOL147C, strain pex11, stronger effect = lower value 1 | S. cerevisiae deletion strains, locus YOR001W, strain rrp6, stronger effect = lower value 0.989 | S. cerevisiae deletion strains, locus YOR061W, strain CKA2, stronger effect = lower value 1 | S. cerevisiae deletion strains, locus YOR069W, strain VPS5, stronger effect = lower value 1 | S. cerevisiae deletion strains, locus YOR070C, strain gyp1, stronger effect = lower value 1.01 | S. cerevisiae deletion strains, locus YOR080W, strain dia2, stronger effect = lower value 1.01 | S. cerevisiae deletion strains, locus YOR083W, strain WHI5, stronger effect = lower value 0.979 | S. cerevisiae deletion strains, locus YOR106W, strain vam3, stronger effect = lower value 0.996 | S. cerevisiae deletion strains, locus YOR136W, strain idh2, stronger effect = lower value 0.996 | S. cerevisiae deletion strains, locus YOR144C, strain elg1, stronger effect = lower value 0.996 | S. cerevisiae deletion strains, locus YOR184W, strain ser1, stronger effect = lower value 1.01 | S. cerevisiae deletion strains, locus YOR265W, strain rbl2, stronger effect = lower value 1.01 | S. cerevisiae deletion strains, locus YOR270C, strain vph1, stronger effect = lower value 1.02 | S. cerevisiae deletion strains, locus YOR290C, strain snf2, stronger effect = lower value 1 | S. cerevisiae deletion strains, locus YOR316C, strain cot1, stronger effect = lower value 0.995 | S. cerevisiae deletion strains, locus YPL051W, strain arl3, stronger effect = lower value 1.02 | S. cerevisiae deletion strains, locus YPL055C, strain LGE1, stronger effect = lower value 1.03 | S. cerevisiae deletion strains, locus YPL078C, strain atp4, stronger effect = lower value 1 | S. cerevisiae deletion strains, locus YPL106C, strain sse1, stronger effect = lower value 1.04 | S. cerevisiae deletion strains, locus YPL240C, strain hsp82, stronger effect = lower value 1.02 | S. cerevisiae deletion strains, locus YPL241C, strain CIN2, stronger effect = lower value 1.01 | S. cerevisiae deletion strains, locus YPR119W, strain clb2, stronger effect = lower value 1 | S. cerevisiae deletion strains, locus YPR141C, strain kar3, stronger effect = lower value 1 | S. cerevisiae deletion strains, locus YPR163C, strain tif3, stronger effect = lower value 0.996 | S. cerevisiae deletion strains, locus YPR167C, strain met16, stronger effect = lower value 0.995 | S. cerevisiae deletion strains, strain wtn01, stronger effect = lower value 0.988 | S. cerevisiae strains, strain wild type, stronger effect = lower value 1
